# Only some compounds are listed: those with a hit (about 2.5% of all), similar ones and a draw of the others.
# NSD2 inh: NSD2 (human) methyltransferase inhibition | NSD2 peptide methylation, AlphaScreen, 120 min | hit rate 0.54% among 310,000 | inhibition, % at 12.5 µM | O96028 | AID 743445; in the data active = inhibition above about 50%
# RAD52 anneal inh: blocks human RAD52 DNA annealing | P43351 | recombinant RAD52 DNA annealing, FRET fluorescence | inhibition, % at 18.7 µM | hit rate 0.46% among 360,000 | AID 651710;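 active = every replicate showing at least 50% inhibition; inconclusive = mean inhibition at least 50% but not in every replicate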
# Ecoli rRNA inh: selective bacterial rRNA inhibition in E. coli. E. coli WT GFP vs humanized-ribosome RFP mutants, fluorescence, 24 h; hits give low values; DMSO median 0, no signal -100. GFP signal change (wild-type ribosome), % (concentration not given with the values). hit rate 1.6% among 350,000;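 active = significant combined selectivity score with lowered wild-type GFP, culture density cut under 30%, mutant RFP and density less affected; inactive = any of these conditions unmet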
# Casp6 inh: blocks human caspase-6 cleavage activity | P55212 | purified caspase-6, Z-VEID-R110 cleavage fluorescence | inhibition, % at 12.5 µM | hit rate 0.53% among 350,000 | AID 686996;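 active = mean inhibition across replicates at least about 35%, with every replicate also reaching that limit, limit read from the data; inconclusive = only one of the two criteria met; inactive = neither criterion met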
# MLL AF4-AF9 inh: inhibitors of human MLL-AF4/AF9 interaction. AID 651704. P42568. inhibition, % at 10 µM. hit rate 0.47% among 350,000. AlphaScreen, biotin-AF4 peptide binding to FLAG-AF9;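 active = every replicate reaching a set inhibition limit, whatever the replicate mean, cut at about 25% in these data; inconclusive = mean inhibition reaches that limit but some replicates miss it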
# Target sequence (P42568 whole entry, looked up): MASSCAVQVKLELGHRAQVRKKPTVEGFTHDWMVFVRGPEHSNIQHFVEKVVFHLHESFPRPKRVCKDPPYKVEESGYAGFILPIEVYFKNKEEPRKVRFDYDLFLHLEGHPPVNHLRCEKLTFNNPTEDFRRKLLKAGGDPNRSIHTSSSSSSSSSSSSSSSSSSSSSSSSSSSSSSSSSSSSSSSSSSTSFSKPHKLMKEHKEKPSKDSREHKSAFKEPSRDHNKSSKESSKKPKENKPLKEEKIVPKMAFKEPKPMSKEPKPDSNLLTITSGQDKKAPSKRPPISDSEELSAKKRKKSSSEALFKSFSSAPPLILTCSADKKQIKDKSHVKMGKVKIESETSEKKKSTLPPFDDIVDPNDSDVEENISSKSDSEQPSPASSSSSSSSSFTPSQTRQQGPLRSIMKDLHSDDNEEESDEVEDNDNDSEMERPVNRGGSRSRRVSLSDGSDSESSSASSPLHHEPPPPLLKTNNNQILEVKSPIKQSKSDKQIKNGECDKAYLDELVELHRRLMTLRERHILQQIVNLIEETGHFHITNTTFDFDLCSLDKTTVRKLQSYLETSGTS
# AID977621: wild-type E. coli growth inhibition versus H69 humanized strain – H69 mutant RFP, wild-type GFP, cherry-pick, dose response. activity change, negative = inhibition at 50 µM. 1,900 tested, under 10 active. fluorescence, 24 h. AID 977621. shares compounds with Ecoli rRNA inh;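 active = Wild-type ribosome reporter drop at least double the humanized mutant ribosome reporter drop, growth loss under a set limit; inconclusive = no clear call, values can overlap the other calls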;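 note: wild-type GFP and H69 mutant RFP strains grown together 50/50 in each well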
# AID977628: E. coli growth inhibition, wild-type GFP versus h24 humanized RFP strain, dose response, h24 mutant RFP vs wild-type GFP, cherry-pick; 1,900 tested, under 10 active; AID 977628; shares compounds with Ecoli rRNA inh; E. coli WT GFP strain growth, fluorescence, 24 h; activity change, negative = inhibition at 50 µM;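 active = compound lowering the normal-ribosome reporter at least twice as much as the humanized-ribosome reporter, growth loss under a set limit; inconclusive = no clear call, values can overlap the other calls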;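 note: wild-type GFP and h24 humanized RFP strains co-cultured 1 to 1 per well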
# Numbers stand for hits; i = inactive; ? = inconclusive; nt = not tested or not shown.
SMILES,NSD2 inh,RAD52 anneal inh,Ecoli rRNA inh,Casp6 inh,MLL AF4-AF9 inh,AID977621,AID977628
CC(OC(=O)CCc1c[nH]c2ccccc12)C(=O)c1ccccc1 (centres undefined),nt,i,-25,i,i,nt,?
O=C(Cc1cccnc1)N1CC(=O)N2[C@H](C1)[C@@H](c1ccc(C3=CCCCC3)cc1)[C@@H]2CO,nt,i,-17,i,i,nt,?
C[C@H]1CN([C@@H](C)CO)S(=O)(=O)c2ccc(-c3cccnc3)cc2O[C@H]1CN(C)C,nt,i,i,i,i,nt,nt
CCC(=O)N1CC2(C1)[C@@H](c1ccccc1)[C@@H](CO)N2Cc1cc(F)ccc1F,nt,i,i,i,i,nt,nt
C[C@@H]1CCCCO[C@H](CN(C)C)[C@H](C)CN([C@H](C)CO)C(=O)c2cc(NC(=O)Nc3cccc4ccccc34)ccc2O1,nt,i,i,i,i,i,nt
COc1ccc(C(CC(=O)c2ccc(O)cc2)S(=O)(=O)c2ccc(C)cc2)cc1 (centres undefined),nt,i,-24,i,i,i,i
O=c1c2cc3c(nc2[nH]c(=S)n1-c1ccccc1)CCCC3,i,i,i,i,i,nt,nt
O=S(=O)(NC1c2cccc3cccc(c23)C1Sc1ncccn1)c1ccccc1 (centres undefined),i,i,-24,i,i,i,?
Cc1noc(C)c1NC(=O)Nc1ccc2c(c1)C(=O)N([C@H](C)CO)C[C@H](C)[C@H](CN(C)C(=O)Nc1ccc3c(c1)OCO3)OCCCC[C@H](C)O2,nt,i,i,i,i,i,i
CCCCNC(=O)O[C@H]1C[C@@H]2CCN3C(=O)CCC[C@H]([C@H]1CC)[C@H]23,nt,i,i,i,i,nt,nt
Cc1ccsc1C(=O)OCC(=O)N1CCc2ccccc2C1,i,i,-22,i,i,i,nt
Cc1c(CCOC(=O)C23CC4CC(CC(C4)C2)C3)sc[n+]1Cc1ccccc1,i,i,-27,i,i,i,i
O=C(Cn1cc(COc2c(F)c(F)cc(F)c2F)nn1)c1ccc(O)cc1,nt,i,-18,i,i,?,nt
COCC(=O)N1CC2(CN(Cc3ccccc3Cl)C2)c2c([nH]c3cc(OC)ccc23)[C@H]1CO,nt,nt,i,nt,nt,nt,nt
CC(C(=O)Nc1nc2ccccc2s1)n1cc([N+](=O)[O-])cn1 (centres undefined),i,i,-18.4,i,i,i,nt
COc1ccccc1OCCN1C(=O)S/C(=C\c2ccco2)C1=O,i,nt,nt,nt,nt,nt,nt
CC(C)NC(=O)N[C@H]1CC[C@@H](CCNC(=O)C2CCOCC2)O[C@H]1CO,nt,i,i,i,i,nt,nt
COC(=O)c1ccc2nc(-c3cccc(Cl)c3)c(Cc3ccsc3)n2c1,nt,i,i,i,i,nt,nt
C[C@@H]1CN([C@@H](C)CO)S(=O)(=O)c2ccc(C#CCN(C)C)cc2O[C@H]1CN(C)Cc1cccnc1,nt,i,i,i,i,nt,nt
Fc1ccc(-n2cc(CNCCc3ccncc3)c(-c3ccccc3Cl)n2)cc1,i,i,i,i,i,nt,nt
O=C(c1ccccc1F)N1CC[C@H]2[C@H](CO)Nc3ccc(Br)cc3[C@H]21,nt,i,i,i,i,nt,nt
Cc1sc(C(=O)Nc2ccc3ccccc3c2)cc1CC(=O)O,i,i,-31,i,i,nt,i
C#CCOCCOCCOCCNc1nc(N2CCN(C(=O)[C@H]([C@@H](C)CC)n3cc([C@@H](N)Cc4ccc(O)cc4)nn3)CC2)nc(N2CCN(C(=O)[C@H]([C@@H](C)CC)n3cc([C@@H](N)Cc4ccc(O)cc4)nn3)CC2)n1,nt,i,i,i,i,nt,nt
COc1ccc(CCN2CN(S(=O)(=O)c3ccc(OC)cc3)c3nc4ccccc4nc32)cc1,i,i,i,i,i,nt,nt
CCNc1nc(N)c(C(=C(C#N)C#N)c2ccccc2)s1,i,nt,nt,nt,nt,nt,nt
SMILES,NSD2 inh,RAD52 anneal inh,Ecoli rRNA inh,Casp6 inh,MLL AF4-AF9 inh,AID977621,AID977628
COc1ccc(CCNC(=O)c2cc3c(=O)n4ccccc4nc3n(C3CCCCC3)c2=N)cc1,i,i,i,i,i,nt,nt
CSc1nc2nc3c(cc2c(=O)n1-c1ccccc1C)CCCC3,nt,i,-29.5,i,i,i,i
CC(C)(C)c1ccc2c(c1)C(c1ccc3c(c1)OCO3)CC(=O)O2 (centres undefined),nt,i,-25,i,i,i,nt
O=[N+]([O-])c1ccccc1S(=O)(=O)N1CCN(Cc2ccc(OCCO)cc2)CC1,nt,i,nt,i,i,nt,nt
COc1ccc2c3c(n(C)c2c1)[C@@H](CO)N(C(=O)CN(C)C)CC31CN(C(=O)C2CCC2)C1,nt,nt,i,nt,i,nt,nt
O=C1CCCc2c1sc1nc3n(c(=O)c21)CCCCC3,i,nt,nt,nt,nt,nt,nt
Oc1ccc(-c2csc(Nc3ncccn3)n2)cc1,nt,i,-17,i,i,i,i
CC1Cc2cc(S(=O)(=O)N3CCN(c4cccc(Cl)c4)CC3)ccc2N1C(=O)C1CC1 (centres undefined),i,i,-25.5,i,i,i,i
O=[N+]([O-])c1cc(-c2ccccc2)cc([N+](=O)[O-])c1O,i,i,i,i,i,nt,nt
CCNC(=O)C[C@@H]1CC[C@@H]2[C@@H](COc3ccc(NC(=O)Cc4cccs4)cc3C(=O)N2C)O1,nt,i,i,i,i,nt,nt
O=C(Nc1ccc(NC(=O)c2cccs2)cc1)c1cccs1,i,i,i,i,i,nt,nt
O=C(Cc1ccc(NC(=O)C2CCCN(C(=O)CCc3ccccc3)C2)cc1)Nc1cccc(C(=O)N2CCCCC2)c1 (centres undefined),nt,i,i,i,i,nt,nt
CC(C)NC(=O)Nc1cccc2c1O[C@@H](CN(C)C(=O)Nc1ccc3c(c1)OCO3)[C@@H](C)CN([C@@H](C)CO)C2=O,nt,i,i,i,i,nt,nt
CCN(CC(=O)Nc1cccc(S(=O)(=O)N2CCCC2)c1)CC(=O)Nc1ccccc1OC,i,i,-18,i,i,i,i

# Assay outcomes from PubChem BioAssay.
